Bioassay records deposited in PubChem BioAssay by The Scripps Research Institute Molecular Screening Center.
LYPLA1 counter: LYPLA1 (human) inhibition in PME1 counter-screen. O75608. recombinant LYPLA1, FP-Rh probe fluorescence polarization. inhibition, % at 5.9 µM. hit rate 0.16% among 320,000. AID 2174;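 active means inhibition above the mean of all tested compounds plus 3 SD, set per campaign, cut at about 14% in these data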;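 further: inhibitors block serine hydrolase probe labeling of LYPLA1 so polarization falls; 0% = enzyme with DMSO and 100% = wells lacking LYPLA1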
Target sequence (O75608 whole entry, looked up): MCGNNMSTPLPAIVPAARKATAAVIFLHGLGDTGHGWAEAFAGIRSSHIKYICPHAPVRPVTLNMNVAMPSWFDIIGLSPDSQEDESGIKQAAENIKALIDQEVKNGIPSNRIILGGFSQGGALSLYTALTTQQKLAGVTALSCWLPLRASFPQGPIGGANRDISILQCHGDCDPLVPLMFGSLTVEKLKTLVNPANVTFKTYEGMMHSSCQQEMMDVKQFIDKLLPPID
PREPL inh: inhibitors of human prolyl oligopeptidase-like enzyme PREPL | recombinant PREPL, fluorescence polarization activity-based probe | inhibition, % at 5.96 µM | Q4J6C6 | hit rate 0.68% among 320,000; in the data active means inhibition above about 43%;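 further: 0% = enzyme with DMSO and 100% = wells lacking enzyme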
EBNA-1 inh: blocks EBNA-1 binding to DNA; inhibition, % at 14.8 µM; EBNA-1 DNA binding, fluorescence polarization; hit rate 0.34% among 300,000; in the data active means inhibition above about 28%
ZTA DNA inh: blocks Epstein-Barr virus ZTA, an EBNA-1 counter-screen | P03206 | ZTA-DNA binding, fluorescence polarization | inhibition, % at 11 µM | hit rate 0.15% among 320,000 | AID 2234; in the data active means inhibition above about 33%
LYPLA2 counter: counter-screen for PME1 inhibitors: inhibitors of human LYPLA2; inhibition, % at 5.9 µM; AID 2177; hit rate 0.38% among 320,000; O95372; recombinant LYPLA2, FP-Rh probe fluorescence polarization;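 active means inhibition above the screen-wide mean plus 3 SD, limit set per campaign, cut at about 26% in these data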;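 further: 0% = LYPLA2 with DMSO and 100% = wells lacking LYPLA2 enzyme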
Target sequence (O95372 whole entry, looked up): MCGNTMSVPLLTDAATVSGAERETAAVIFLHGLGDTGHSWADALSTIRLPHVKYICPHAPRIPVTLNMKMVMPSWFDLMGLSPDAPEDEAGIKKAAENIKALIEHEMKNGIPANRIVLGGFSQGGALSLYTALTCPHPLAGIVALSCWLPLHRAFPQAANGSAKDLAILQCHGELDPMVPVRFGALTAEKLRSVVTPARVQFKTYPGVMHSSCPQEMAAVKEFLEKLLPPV
ZTA inh confirm: EBV ZTA DNA binding inhibition, confirmation; shares compounds with ZTA DNA inh; Zta-ZRE DNA binding, fluorescence polarization; inhibition, % at 11.1 µM; hit rate 30% among 320;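 active means mean inhibition across triplicate runs above the hit threshold derived for the original primary screen, cut at about 33% in these data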;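 further: 0% = Zta with DMSO and 100% = wells lacking Zta protein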
EBNA1 counter: blocks EBNA-1 DNA binding in ZTA counter-screen | shares compounds with ZTA DNA inh | fluorescence polarization | inhibition, % at 14.8 µM | 320 tested, under 10 active; call rule not given here
* marks the source's active call; other numbers are inactive results; . = no result shown. Rows were chosen to be rich in hits. Some 1.3% of all compounds tested hit in one or more screens of this group.

SMILES | LYPLA1 counter | PREPL inh | EBNA-1 inh | ZTA DNA inh | LYPLA2 counter | ZTA inh confirm | EBNA1 counter
CCCN(CCC)C(=O)COc1cc(=O)n(CC)c2ccccc12 | 5 | 4 | 0 | 118* | 2 | -3 | -3
COCCCN(C(=O)c1cc2c(s1)CCCCC2)c1c(N)n(Cc2ccccc2)c(=O)[nH]c1=O | 0 | -9 | 12 | 162* | -5 | 15 | 0
CC(C(=O)OCC(=O)c1ccc(Br)cc1)N1C(=O)C2C3C=CC(C3)C2C1=O (stereo not drawn) | 5 | 18 | -2 | 36* | -1 | -8 | -6
O=C(COC(=O)[C@H](Cc1ccccc1)NC(=O)c1ccco1)Nc1ccccc1OC(F)F | . | 11 | . | . | . | . | .
CC1CCCC(NC(=O)COC(=O)c2cccc(S(=O)(=O)N3CCCCC3)c2)C1C (stereo not drawn) | -5 | 2 | . | 41* | 2 | 0 | 8
O=C(Nn1c(C2CCC2)nc2ccccc2c1=O)c1cccs1 | -3 | -7 | 1 | 34* | -2 | 0 | -4
Cc1ccc(C(C(=O)NC2CCCC2)N(Cc2ccc3c(c2)OCO3)C(=O)c2snc(C(N)=O)c2N)cc1 (stereo not drawn) | 2 | -2 | 5 | 57* | 1 | 1 | -9
c1ccc(Cc2nnc3n2N=C(c2ccccc2)CS3)cc1 | -5 | -22 | -7 | 8 | -1 | . | .
CC1=NN(c2ccccc2)C(=O)/C1=C\c1c(C)[nH]n(-c2ccccc2)c1=O | -2 | 11 | 7 | -12 | 1 | . | .
O=C(CSc1nnc(NC2CCCCC2)s1)Nc1ccc2c(c1)C(=O)c1ccccc1C2=O | -6 | 5 | 2 | -9 | 1 | . | .
Cc1ccc(C(=O)N[C@H](C(=O)Nc2sccc2C(N)=O)C(C)C)cc1 | -2 | 5 | -15 | -7 | 5 | . | .
Cn1c2ccccc2c(=O)n2c(=O)c3ccccc3cc12 | 2 | 7 | -2 | 43* | 13 | 33* | -7
O=[N+]([O-])c1ccc(Sc2ccccc2)nc1 | -2 | 16 | 15 | -5 | 17 | . | .
CCS(=O)(=O)c1nc(S(=O)(=O)c2ccc(Cl)cc2)c(NCCOC)s1 | -2 | -3 | 0 | 10 | 1 | . | .
COc1cccc(NS(=O)(=O)c2ccc3c(c2)C2C=CCC2C(c2ccc(C(=O)O)cc2)N3)c1 (stereo not drawn) | -9 | 37 | -1 | 38* | -8 | 25 | 4
CCCCn1c(N)c(N(CC(C)C)C(=O)c2ccc3c(c2)NC(=O)C(C)S3)c(=O)[nH]c1=O (stereo not drawn) | 1 | 9 | 9 | -15 | 0 | . | .
CCC(=O)Nc1nc2ccc3sc(C)nc3c2s1 | 2 | 5 | 11 | 35* | 3 | -7 | -4
COc1ccc(NC(=O)CCN2CCC(C)CC2)cc1 | 0 | 8 | -20 | -11 | -4 | . | .
O=C(CCCN1C(=O)/C(=C\c2ccco2)SC1=S)Nc1ccc(O)cc1C(=O)O | -2 | 1 | 12 | 53* | -4 | 0 | 2
COc1ccc(CCC(=O)Nc2ccc3c(c2)OCCO3)cc1 | -22 | -435 | 27 | 55* | -87 | 12 | 3
C/C=C/C=C\C(=O)Nc1cccc(C2=NOC3(C2)C[C@H](C(N)=O)N(C(=O)/C=C/C)C3)c1 (stereo partly drawn) | -4 | -4 | 8 | -7 | -16 | . | .
N#Cc1c(N2CCCC2)nc(N)c2c(N)nc(N3CCCC3)cc12 | 7 | 41 | 10 | 60* | 14 | 55* | -26
Cc1nc(-c2ccc(C(=O)Nc3cc(S(N)(=O)=O)ccc3C)cc2)cs1 | -2 | 9 | 12 | -6 | 2 | . | .
CCOc1ccc(OCCC(=O)NNC(=O)c2cc(OC)c(OC)c(OC)c2)cc1 | -4 | 10 | 0 | -7 | -3 | . | .
CC1CCC(=O)N(CCOc2ccccc2)CC1 (stereo not drawn) | -4 | -7 | 0 | -2 | 4 | . | .
SMILES | LYPLA1 counter | PREPL inh | EBNA-1 inh | ZTA DNA inh | LYPLA2 counter | ZTA inh confirm | EBNA1 counter
COc1cc(/C=C/C(C)=O)cc(OC)c1OC | 0 | -4 | -1 | -10 | 3 | . | .
CC(C)(C(=O)Nc1nccs1)c1ccccc1 | 4 | 3 | 2 | 40* | 8 | 2 | -1
O=C(CCCCCN1C(=O)CCC1=O)Nc1ccc2c(c1)OCCO2 | 0 | 9 | -12 | 34* | -2 | 1 | -1
COc1ccc(Sc2nc3ccccc3n3c(C(F)(F)F)nnc23)cc1 | -2 | 1 | 7 | 47* | 5 | -4 | -3
N#Cc1c(NC(=S)NC(=O)c2ccccc2)sc2c1CCC2 | -3 | -2 | 17 | -4 | 1 | . | .
COc1cc(C)c2c(c1C=O)Oc1c(c(C)c(O)c3c1C(O)OC3=O)OC2=O (stereo not drawn) | -11 | -8 | -5 | 67* | -9 | 63* | 11
CN1C(=O)c2ccccc2N(C)C1c1cccc(O)c1 (stereo not drawn) | 0 | 3 | -5 | -1 | -2 | . | .
COC(=O)/C=C1\SC(=Nc2ccccc2)NC1=O | -1 | 3 | -8 | -6 | -5 | . | .
Cc1ccccc1OCCNC(=O)/C=C/c1ccccc1 | 2 | -63 | -4 | 129* | 2 | -12 | -4
Nc1nc(CN2CCN(c3ccccc3)CC2)nc(Nc2ccc(Cl)cc2)n1 | -3 | 3 | -11 | 8 | 1 | . | .
O=C(O)CCC(=O)OCCCc1cc2ccccc2c(=O)o1 | . | 5 | . | . | . | . | .
